Measured values: paper PMC11006913
Residue numbers refer to the chain shown, from its start.

How the values were obtained:
Assay in all cases: PBM; 200 nM protein, PBS
Settings in all cases: dsDNA, one strand shown
[1] = molecular target: T1, PAX4 (Homo sapiens, UniProt O43316 9-242, F177V)
T1 sequence: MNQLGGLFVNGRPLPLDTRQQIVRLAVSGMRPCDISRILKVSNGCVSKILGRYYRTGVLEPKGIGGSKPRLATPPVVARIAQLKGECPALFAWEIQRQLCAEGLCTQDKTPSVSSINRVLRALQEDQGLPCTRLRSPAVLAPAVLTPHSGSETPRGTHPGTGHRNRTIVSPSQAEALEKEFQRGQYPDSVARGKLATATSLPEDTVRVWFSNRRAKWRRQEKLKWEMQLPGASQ

[2] = molecular target: HOXD13 (Homo sapiens, UniProt P35453 263-343)
[3] = molecular target: HOXD13 (Homo sapiens, UniProt P35453 263-343, T313A)
[4] = molecular target: T2, PAX4 (Homo sapiens, UniProt O43316 9-242, R227W)
T2 sequence: T1 sequence with V169F, R219W

[5] = molecular target: HOXA4 (Homo sapiens, UniProt Q00056 201-287)
[6] = molecular target: T3, PAX4 (Homo sapiens, UniProt O43316 9-242, F177Y)
T3 sequence: T1 sequence with V169Y

[7] = molecular target: T4, SIX6 (Homo sapiens, UniProt O95475 114-200, L167V)
T4 sequence: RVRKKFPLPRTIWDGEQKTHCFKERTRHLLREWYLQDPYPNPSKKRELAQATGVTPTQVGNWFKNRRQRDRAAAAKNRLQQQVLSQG

[8] = molecular target: ALX3 (Homo sapiens, UniProt O95076 139-225)
[9] = molecular target: PROP1 (Homo sapiens, UniProt O75360 56-141)
[10] = molecular target: PROP1 (Homo sapiens, UniProt O75360 56-141, R99H)
[11] = molecular target: PROP1 (Homo sapiens, UniProt O75360 56-141, F88S)
[12] = molecular target: T5, NKX2-4 (Homo sapiens, UniProt Q9H2Z4 175-261, R246Q)
T5 sequence: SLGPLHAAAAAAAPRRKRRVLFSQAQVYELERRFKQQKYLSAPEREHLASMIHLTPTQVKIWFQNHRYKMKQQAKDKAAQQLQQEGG

[13] = molecular target: VAX1 (Homo sapiens, UniProt Q5SQQ9 86-172)
[14] = molecular target: VAX1 (Homo sapiens, UniProt Q5SQQ9 86-172, T142I)
[15] = molecular target: VAX1 (Homo sapiens, UniProt Q5SQQ9 86-172, K157R)
VAX1 (Homo sapiens, UniProt Q5SQQ9 86-172, K157R), sequence (Q5SQQ9 86-172 K157R): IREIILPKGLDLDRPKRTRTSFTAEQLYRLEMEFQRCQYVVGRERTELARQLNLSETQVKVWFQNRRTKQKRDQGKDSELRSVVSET

PROP1 (Homo sapiens, UniProt O75360 56-141, R99H), sequence (O75360 56-141 R99H): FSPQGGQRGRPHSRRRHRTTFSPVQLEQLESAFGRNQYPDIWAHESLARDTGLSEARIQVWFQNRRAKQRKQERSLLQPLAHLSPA
HOXD13 (Homo sapiens, UniProt P35453 263-343), sequence (P35453 263-343): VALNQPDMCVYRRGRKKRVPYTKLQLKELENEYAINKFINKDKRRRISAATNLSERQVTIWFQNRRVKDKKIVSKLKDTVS
ALX3, sequence (O95076 139-225): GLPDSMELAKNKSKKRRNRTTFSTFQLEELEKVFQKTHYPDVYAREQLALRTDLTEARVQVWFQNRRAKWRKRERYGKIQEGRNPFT
HOXD13 (Homo sapiens, UniProt P35453 263-343, T313A), sequence (P35453 263-343 T313A): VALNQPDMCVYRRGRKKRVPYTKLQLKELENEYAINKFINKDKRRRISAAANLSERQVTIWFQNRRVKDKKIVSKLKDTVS
PROP1 (Homo sapiens, UniProt O75360 56-141, F88S), sequence (O75360 56-141 F88S): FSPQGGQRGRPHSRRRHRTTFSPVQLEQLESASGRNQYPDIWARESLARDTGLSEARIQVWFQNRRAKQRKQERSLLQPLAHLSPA
PROP1 (Homo sapiens, UniProt O75360 56-141), sequence (O75360 56-141): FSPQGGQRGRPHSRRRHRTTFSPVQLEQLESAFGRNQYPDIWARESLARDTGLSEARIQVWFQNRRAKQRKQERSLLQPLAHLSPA
VAX1 (Homo sapiens, UniProt Q5SQQ9 86-172), sequence (Q5SQQ9 86-172): as the sequence (Q5SQQ9 86-172 K157R) above, with R72K counted along it
VAX1 (Homo sapiens, UniProt Q5SQQ9 86-172, T142I), sequence (Q5SQQ9 86-172 T142I): as the sequence (Q5SQQ9 86-172 K157R) above, with T57I, R72K counted along it
HOXA4, sequence (Q00056 201-287): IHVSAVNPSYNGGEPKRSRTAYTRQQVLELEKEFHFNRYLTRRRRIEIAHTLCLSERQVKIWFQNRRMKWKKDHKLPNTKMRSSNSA

ATTATATG
binding signal [1]: 10.6 upbm affinity estimate (log intensity, higher = more binding, comparable within an allelic series)

ATGATATA
binding signal [1]: 10.7 upbm affinity estimate (log intensity, higher = more binding, comparable within an allelic series)

TAAATGAA
binding signal [2]: 10.9 upbm affinity estimate (log intensity, higher = more binding, comparable within an allelic series) | binding signal [3]: 10.9 upbm affinity estimate (log intensity, higher = more binding, comparable within an allelic series)

AAAATTAA
binding signal [2]: 10.9 upbm affinity estimate (log intensity, higher = more binding, comparable within an allelic series) | binding signal [3]: 10.8 upbm affinity estimate (log intensity, higher = more binding, comparable within an allelic series)

ATAACGAC
binding signal [2]: 11 upbm affinity estimate (log intensity, higher = more binding, comparable within an allelic series) | binding signal [3]: 10.8 upbm affinity estimate (log intensity, higher = more binding, comparable within an allelic series)

ATTGTATA
binding signal [1]: 10.5 upbm affinity estimate (log intensity, higher = more binding, comparable within an allelic series)

AATATAGT
binding signal [2]: 11 upbm affinity estimate (log intensity, higher = more binding, comparable within an allelic series) | binding signal [3]: 11.1 upbm affinity estimate (log intensity, higher = more binding, comparable within an allelic series)

CGTTATTA
binding signal [2]: 11.2 upbm affinity estimate (log intensity, higher = more binding, comparable within an allelic series) | binding signal [3]: 11.1 upbm affinity estimate (log intensity, higher = more binding, comparable within an allelic series)

ATATACAT
binding signal [1]: 10.6 upbm affinity estimate (log intensity, higher = more binding, comparable within an allelic series)

ATATTATG
binding signal [1]: 10.7 upbm affinity estimate (log intensity, higher = more binding, comparable within an allelic series) | binding signal [4]: 10.9 upbm affinity estimate (log intensity, higher = more binding, comparable within an allelic series)

CAAGATAA
binding signal [5]: 10.9 upbm affinity estimate (log intensity, higher = more binding, comparable within an allelic series)

ATAATTCA
binding signal [1]: 10.7 upbm affinity estimate (log intensity, higher = more binding, comparable within an allelic series) | binding signal [6]: 11.1 upbm affinity estimate (log intensity, higher = more binding, comparable within an allelic series) | binding signal [4]: 10.9 upbm affinity estimate (log intensity, higher = more binding, comparable within an allelic series)

AGATATCT
binding signal [7]: 10.8 upbm affinity estimate (log intensity, higher = more binding, comparable within an allelic series)

GATATGGA
binding signal [8]: 9.24 upbm affinity estimate (log intensity, higher = more binding, comparable within an allelic series)

CCAAACAA
binding signal [8]: 8.78 upbm affinity estimate (log intensity, higher = more binding, comparable within an allelic series)

CACATAAA
binding signal [3]: 11.6 upbm affinity estimate (log intensity, higher = more binding, comparable within an allelic series)

GCTAGACC
binding signal [9]: 6.61 upbm affinity estimate (log intensity, higher = more binding, comparable within an allelic series) | binding signal [10]: 6.75 upbm affinity estimate (log intensity, higher = more binding, comparable within an allelic series) | binding signal [11]: 6.62 upbm affinity estimate (log intensity, higher = more binding, comparable within an allelic series)

AACAAGTG
binding signal [12]: 12.9 upbm affinity estimate (log intensity, higher = more binding, comparable within an allelic series)

TGAGATAA
binding signal [8]: 9.8 upbm affinity estimate (log intensity, higher = more binding, comparable within an allelic series)

ACTATTAT
binding signal [8]: 10.4 upbm affinity estimate (log intensity, higher = more binding, comparable within an allelic series)

ATTTCCTA
binding signal [9]: 7.97 upbm affinity estimate (log intensity, higher = more binding, comparable within an allelic series)

AATAGTCC
binding signal [9]: 8.13 upbm affinity estimate (log intensity, higher = more binding, comparable within an allelic series)

TTACTCAA
binding signal [9]: 8.57 upbm affinity estimate (log intensity, higher = more binding, comparable within an allelic series) | binding signal [10]: 7.91 upbm affinity estimate (log intensity, higher = more binding, comparable within an allelic series) | binding signal [13]: 9.78 upbm affinity estimate (log intensity, higher = more binding, comparable within an allelic series) | binding signal [11]: 7.39 upbm affinity estimate (log intensity, higher = more binding, comparable within an allelic series) | binding signal [14]: 9.49 upbm affinity estimate (log intensity, higher = more binding, comparable within an allelic series) | binding signal [15]: 9.35 upbm affinity estimate (log intensity, higher = more binding, comparable within an allelic series)

GCATTACA
binding signal [9]: 8.11 upbm affinity estimate (log intensity, higher = more binding, comparable within an allelic series) | binding signal [10]: 7.66 upbm affinity estimate (log intensity, higher = more binding, comparable within an allelic series)

AAAAATAA
binding signal [8]: 9.76 upbm affinity estimate (log intensity, higher = more binding, comparable within an allelic series)

AAAAATTT
binding signal [9]: 8.27 upbm affinity estimate (log intensity, higher = more binding, comparable within an allelic series) | binding signal [10]: 7.95 upbm affinity estimate (log intensity, higher = more binding, comparable within an allelic series) | binding signal [11]: 7.46 upbm affinity estimate (log intensity, higher = more binding, comparable within an allelic series)

TGTAGTAA
binding signal [9]: 8.45 upbm affinity estimate (log intensity, higher = more binding, comparable within an allelic series) | binding signal [10]: 8 upbm affinity estimate (log intensity, higher = more binding, comparable within an allelic series)

AATACTAC
binding signal [9]: 7.84 upbm affinity estimate (log intensity, higher = more binding, comparable within an allelic series)

CGCGTCCC
binding signal [9]: 6.69 upbm affinity estimate (log intensity, higher = more binding, comparable within an allelic series) | binding signal [10]: 6.77 upbm affinity estimate (log intensity, higher = more binding, comparable within an allelic series) | binding signal [11]: 6.52 upbm affinity estimate (log intensity, higher = more binding, comparable within an allelic series)

ATTGTCTC
binding signal [9]: 7.7 upbm affinity estimate (log intensity, higher = more binding, comparable within an allelic series)

CCCGACAC
binding signal [9]: 6.59 upbm affinity estimate (log intensity, higher = more binding, comparable within an allelic series) | binding signal [10]: 6.79 upbm affinity estimate (log intensity, higher = more binding, comparable within an allelic series) | binding signal [13]: 6.71 upbm affinity estimate (log intensity, higher = more binding, comparable within an allelic series) | binding signal [11]: 6.7 upbm affinity estimate (log intensity, higher = more binding, comparable within an allelic series) | binding signal [14]: 6.92 upbm affinity estimate (log intensity, higher = more binding, comparable within an allelic series) | binding signal [15]: 6.92 upbm affinity estimate (log intensity, higher = more binding, comparable within an allelic series)

TCCTTAGA
binding signal [8]: 8.33 upbm affinity estimate (log intensity, higher = more binding, comparable within an allelic series)
